Only some compounds are listed: those with a hit (about 5.2% of all), similar ones and a draw of the others.
Tau fibril FP: inhibitors of human tau fibril formation | 280,000 tested, 0.39% active | K18 P301L tau heparin fibrillization, Alexa594 FP, 6 h | Potency, µM (highest dose often 57.7 µM), for inactives: top-dose activity, negative = inhibition, usual class: inhibitors; note: potency is the fitted concentration of half-maximal effect; nearly all actives have a fitted effect of over 55% in size
Target sequence (P10636 561-689 P618L limits assumed): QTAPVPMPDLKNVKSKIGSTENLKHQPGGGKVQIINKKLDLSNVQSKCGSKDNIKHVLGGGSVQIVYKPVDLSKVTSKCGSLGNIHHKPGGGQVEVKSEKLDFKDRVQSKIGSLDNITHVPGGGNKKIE
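Read-out: fluorescence polarization of Alexa 594-labeled tau (0.24 uM), 555 nm excitation, 632 nm emission. Mixtures held 15 uM unlabeled K18 P301L, compound and 20 uM heparin, pH 7 acetate buffer, incubated 6 hr at 37 C.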
Tau fluor counter: counter-screen for tau fibril formation inhibitors | Potency, µM (doses to about 57.7 µM), for inactives: top-dose activity change, negative = decrease | 280,000 tested, 0.93% active | tau K18 P301L Alexa594 fluorescence, heparin fibrillization; note: potency is the fitted concentration of half-maximal effect; nearly all actives have a fitted effect of over 55% in size
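Human K18 P301L tau (15 uM unlabeled plus 0.24 uM Alexa 594-labeled, final) in 100 mM sodium acetate pH 7 was mixed with compound and 20 uM heparin and incubated 6 hr at 37 C.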
Tau ThT inhib: tau fibrillization inhibition (ThT binding); 270,000 tested, 2.1% active; Potency, µM (series often up to 57.4 µM), without a hit: top-dose activity, negative = inhibition, actives largely listed as inhibitors; recombinant tau K18 P301L (four-repeat tau fragment), heparin-induced fibrillization, ThT fluorescence; note: potency is the fitted concentration of half-maximal effect; nearly all actives have a fitted effect of over 55% in size
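K18 P301L tau (15 uM + 0.24 uM Alexa 594-tagged), heparin 20 uM, NaOAc pH 7, 6 h 37 C; ThT 30 uM, 1 h RT, ex 450/em 510 nm.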
FBPA coupling cs: inhibits coupling enzyme system, counter-screen for aldolase hits. AID 2472. 290,000 tested, 0.67% active. coupling enzyme system counterscreen, AmpLite Red fluorescence. activity change, negative = inhibition, % at 58.2 µM, hits read low; in the data active = activity change below about -30%
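First, compound is pin-transferred into glyceraldehyde-3-phosphate coupling-enzyme reagent at 57.5 uM final and held 10 min at RT. Next, substrate, coupling system and AmpLite Red are added. After 20 min RT, fluorescence (525/598 nm) is read.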
Sfp PPTase inh: Sfp phosphopantetheinyl transferase inhibition | Q9F4F7 | Biochemical Sfp PPTase activity, qHTS | Potency, µM, without a hit: largest response in the series, negative = inhibition, most hits filed as inhibitors | 310,000 tested, 3.5% active | AID 1490;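 note: the enzyme is Sfp with the accession as filed and its product quenches rhodamine fluorescence; potency is the fitted concentration of half-maximal effect; 0% = enzyme reaction without inhibitor and -100% = no enzyme wells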
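Reaction rates are the 30-min fluorescence difference (ex 525, em 598 nm) in wells containing 15 nM Sfp, 5 uM rhodamine-CoA and 12.5 uM BHQ-2-YbbR at pH 7.6 with 10 mM MgCl2.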
The depositor's hits bear a star; ? = inconclusive; nt = not tested or not shown; [ ] = dose if it differs, or a comment. Unless noted, calls come from the whole dose curve; as a rule, active = well fitted curve in the direction sought with a large enough effect; inconclusive = small, poorly fitted or top-dose-only effect, or another doubt; inactive = no such curve, though single readings can be large; an effect the other way counts as inactive or inconclusive. Unless noted, % is set by controls: 0 for no effect and ±100 for the full control effect.

SMILES | Tau fibril FP | Tau fluor counter | Tau ThT inhib | FBPA coupling cs | Sfp PPTase inh
Cc1ccc(C(c2cccc(Br)c2)c2c(C)[nH]c3ccccc23)s1 (centres undefined) | ? | 5.6µM*[quencher] | ? | nt | nt
COc1ccc2oc(-c3ccc(C)c(NC(=O)c4ccc(-c5ccccc5[N+](=O)[O-])o4)c3)nc2c1 | -6% | -27% | ? | nt | nt
CCOc1ccc(CNC(=O)CCCn2c(=O)c3cccn3c3ccccc32)cc1 | -12% | ? | ? | nt | nt
CCN1/C(=C/c2sc(-c3ccccc3C)c[n+]2C)Sc2ccccc21 | 2% | -1% | ? | 2 | 1%
CC(=O)c1cccc(-n2c(CCC(=O)O)ccc2-c2cccs2)c1 | -6% | -5% | ? | 9 | 8.9µM*
CCCCC/C=C\C/C=C\CCCCCCCC(=O)NC(C)C(=O)O (centres undefined) | -3% | -9% | -8% | 1 | 11%
CCCC1=C/C(=C/c2ccc(-c3ccccc3OC)o2)C(=O)O1 | -12% | ? | 13µM* | 1 | ?
CN1\C(=C/C=C/C=C/C=[N+](C)C)C(C)(C)c2ccccc21 | ? | 1.6µM*[fluorescent] | 3.5µM* | -6 | 56µM*
CCC(C)(C(=O)NC1CCCCC1)N(Cc1cccs1)C(=O)c1ccccn1 (centres undefined) | 0% | -9% | -3% | 5 | 8%
CN(c1ccccc1)c1ccc(/C=C(\CCC(=O)O)c2nc3ccccc3s2)cc1[N+](=O)[O-] | -21% | ? | 14µM* | 1 | 7%
O=C1C=CC(=O)C(C2=C3C(=O)N(CCc4ccccc4)CC(=O)N3CCC2)=C1 | ? | ? | 16µM* | -55* | 1µM*
Cc1ccc(OCCOCCNC(C)(C)C)c([N+](=O)[O-])c1 | -4% | -10% | -7% | 0 | -1%
CCc1ccc(NC(=O)c2cc3nc(-c4ccc(C)cc4)cc(C(F)(F)F)n3n2)cc1 | -5% | -4% | -18% | nt | nt
COc1ccc(NC(=O)c2ccc(-c3ccc(-c4noc(C)n4)cc3C)cc2)cc1N1CCN(C)CC1 | 15% | ? | ? | -1 | 32µM*
CNC(=O)/C(=C\c1ccco1)NC(=O)c1ccco1 | nt | nt | nt | -1 | 11%
CCc1nnc(NS(=O)(=O)c2ccc(NC(=O)/C=C/C(=O)O)cc2)s1 | nt | nt | nt | 11 | 50µM*
CCC(C)n1c(NC(=O)c2ccccc2)c(C#N)c2nc3ccccc3nc21 (centres undefined) | 8% | -15% | ? | -49* | -17%
Cc1ccc(CNC(=O)C2CCN(S(=O)(=O)c3c(C)noc3/C=C/c3ccccc3F)CC2)o1 | 0% | -6% | 0% | nt | nt
Cc1ccc(S(=O)(=O)c2nnn3c2nc(NC(C)c2ccccc2)c2sccc23)cc1 (centres undefined) | ? | -20% | 14% | nt | nt
COCCNC(=O)c1c(N)n(-c2cccc(C)c2)c2nc3ccccc3nc12 | ? | -25% | ? | -38* | -20%
Cc1sc(/C=C2\C(=O)ON=C2c2ccccc2)cc1Br | -4% | -4% | -8% | 9 | 11%
COc1cc(/C=C2\C(=O)N(C)C(=S)N2C)ccc1O | 12% | -14% | ? | 2 | -9%
COC(=O)C1=C(C)NC(=O)/C1=C\c1cc(C)n(-c2ccc(F)cc2)c1C | 1% | ? | 16µM* | -15 | 35µM*
Cc1cc(C)c2c(N)c(C(=O)N3CCc4ccccc4C3)sc2n1 | 0% | -11% | ? | -3 | 56µM*
O=S(=O)(Nc1ccc(F)c(C(F)(F)F)c1)c1ccc(N2CCCCS2(=O)=O)cc1 | -12% | -20% | 3% | nt | nt
SMILES | Tau fibril FP | Tau fluor counter | Tau ThT inhib | FBPA coupling cs | Sfp PPTase inh
CCC(=O)NC(c1ccc(OC)c(OC)c1)c1cc(Cl)c2cccnc2c1O (centres undefined) | 0% | 4% | 7% | -13 | 56µM*
Cc1ccc2oc(-c3ccc(Cl)c(NC(=O)c4ccc(-c5ccccc5[N+](=O)[O-])o4)c3)nc2c1 | -8% | -14% | -15% | nt | nt
Cc1cccc(N=C2NC(=O)/C(=C/c3cccn3C)S2)c1C | -4% | -21% | ? | 0 | 79µM*
Cc1ccc(NC(=S)NCC23C=CC(O2)C2C(=O)N(c4ccc(C)cc4)C(=O)C23)cc1 (centres undefined) | 9% | -5% | -15% | 1 | 35µM*
COC(=O)N[C@@H](CCc1ccccc1)[C@]1(C(=O)OC)CCCC1=O | 10% | -1% | 0% | 3 | 8%
CCN(Cc1ccccc1)S(=O)(=O)c1ccc(C(=O)N(CCCN(C)C)c2nc3cc4c(cc3s2)OCO4)cc1 | nt | nt | nt | nt | 56µM*
CCOc1cccc2sc(NC(=O)c3ccc(S(=O)(=O)N4CCCCC4C)cc3)nc12 (centres undefined) | -22% | -2% | 16% | nt | nt
OCC1(CO)COC(C(Cl)(Cl)Cl)OC1 | nt | nt | nt | nt | 26%
Cc1ccc(/C=N/Nc2nncc(-c3ccccc3)n2)o1 | -3% | -14% | ? | 2 | -9%
CC(C)c1ccc(NC(=O)CSC2=Nc3ccccc3C3=NC(CCC(=O)NCc4cccs4)C(=O)N23)cc1 (centres undefined) | 3% | 2% | ? | nt | nt
Cc1cc(N2CCCC2)ccc1/C=C1\NC(=S)N(C)C1=O | 5% | ? | ? | -18 | -15%
OC[C@@H](O)[C@@H](O)CCc1ccccc1 | 9% | -5% | -7% | 1 | 19%
COc1cccc(Cn2c(=O)c(-c3ccccc3)nc3cnc(N(C)C)nc32)c1 | nt | nt | nt | -15 | ?
Cc1ccc(CSc2nc3cccnc3n2Cc2nc(-c3ccccc3F)oc2C)cc1 | 7% | -17% | ? | nt | nt
O=C(O)c1ccc(N/N=C/c2ccc(-c3ccccc3)cc2)cc1 | 11% | 16µM*[quencher] | 8.9µM* | 8 | -13%
Cc1ccc(/C(=N/Nc2nc3ccccc3s2)C2=C(O)c3ccccc3C2=O)cc1 | -1% | ? | ? | -9 | 79µM*
CC1CCC(C(C)C)C2=C1C(C#N)(C#N)C(C#N)(C#N)C(c1ccccc1)N2 (centres undefined) | -10% | ? | 22µM* | -9 | ?
CCOC(=O)C(C#N)=C1CCN(Cc2ccccc2)CC1 | nt | nt | nt | 1 | 11%
CC1=C(C(=O)Nc2ccccc2)C(c2ccc(Cl)cc2)n2c(s/c(=C/c3cccc(OCC(=O)O)c3)c2=O)=N1 (centres undefined) | 0% | -2% | 6% | 3 | 50µM*
CS(=O)(=O)N1N=C(c2ccco2)CC1c1ccc(Cl)cc1Cl (centres undefined) | 4% | -5% | -10% | 1 | 40µM*
CC1(C)OC(=O)C(=Cc2ccc(-c3ccc(Cl)c(C(=O)O)c3)o2)C(=O)O1 | -2% | 7% | -3% | 0 | 79µM*
O=C(NCc1ccco1)c1ccc2c(c1)C(=O)c1ccccc1-2 | ? | -29% | 13µM* | 0 | 11µM*
O=c1[nH]nc(Cc2ccc(-c3ccc(Cl)cc3)o2)c2ccccc12 | -19% | -18% | -11% | -12 | 56µM*
O=C(/C=C/c1ccc(O)c(O)c1)OC1C(O)CC(OC(=O)/C=C/c2ccc(O)c(O)c2)(C(=O)O)CC1O (centres undefined) | 0% | -13% | -17% | -10 | 45µM*
C[C@H]1Cc2c(COc3ccccc3)nc3c(c2CO1)CN(C(=O)c1cccnc1)CC3 | 4%[11.6 µM] | 6%[11.6 µM] | 11%[11.5 µM] | 1 | 10%
CCOc1cc(C(=O)NCCc2csc(-c3ccc(C)cc3)n2)cc(OCC)c1OCC | -2% | -16% | -14% | nt | nt
CN1CCN(S(=O)(=O)c2cccc(C(=O)Nc3sc4c(c3C(N)=O)CCCC4)c2)CC1 | -1% | -21% | ? | 2 | 56µM*
CCc1nc2ccc(C(=O)NCCc3ccc(OC)cc3OC)cc2nc1CC | 5% | 12% | ? | nt | nt
N=C1/C(=C/c2ccc(-c3cccc(C(=O)O)c3)o2)C(=O)N=C2SC(CC(=O)N3CCOCC3)=NN12 | nt | nt | nt | 7 | 19%

From PubChem
